# Data reported in PubChem BioAssay (Tox21).
# “And” between values parts separate entries of the source, which are not always exact repeats. Identical values can stand only once. Inconclusive results are not listed. Entries that show only a call come without a potency. A structure can be active in one record and inactive in another. The source made the active and inactive calls. Unless noted, the call rests on the fitted dose curve; in most records, active means well fitted curve in the direction sought with a large enough effect in the repeat runs; inconclusive means weak or mixed curves; inactive means no such curve, though single readings can be large; an effect the other way counts as inactive or inconclusive.
# Assays:
# [1] = qHTS assay to identify small molecule antagonists of the estrogen related receptor (ERR) signaling pathway from Tox21 library - cell viability counter screen (AID 1224834); further: nearly all actives have a fitted effect of over 30% in size
# Method in brief: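 Multiplexed viability counter screen in ERR cells: 17.5 h compound exposure at 37 C, CellTiter-Fluor added, 30 min at 37 C/5% CO2, fluorescence read.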
# [2] = target: Luciferin 4-monooxygenase (Photinus pyralis) (UniProt P08659); test: qHTS assay to identify small molecule inhibitors of firefly luciferase (AID 1224835); further: nearly all actives have a fitted effect of over 25% in size
# Method in brief: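 Biochemical qHTS: compounds run as interplate titrations against purified firefly enzyme, with D-luciferin and ATP each at its KM concentration. Light output recorded by CCD imaging.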
# [3] = qHTS assay to identify small molecule agonists of the constitutive androstane receptor (CAR) signaling pathway - cell viability counter screen (AID 1224836); further: nearly all actives have a fitted effect of over 45% in size
# Method in brief: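 Multiplexed viability check: HepG2-CYP2B6-hCAR cells, 15-point compound dosing, 0.75 uM PK11195 final, 23 h at 37 C, CellTiter-Fluor fluorescence.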
# [4] = qHTS assay to identify small molecule antagonists of the constitutive androstane receptor (CAR) signaling pathway - cell viability counter screen (AID 1224837); further: nearly all actives have a fitted effect of over 45% in size
# Method in brief: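 Read-out: CellTiter-Fluor fluorescence after 23 hr at 37 C/5% CO2. Cells: HepG2 double-stable for hCAR and CYP2B6-2.2kb. Compounds tested at 15 concentrations in the presence of CITCO, final concentration 50 nM.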
# [5] = qHTS assay to identify small molecule antagonists of the estrogen related receptor signaling pathway with the pleiotropic PPARgamma coactivator (PGC) from Tox21 10K library - cell viability counter screen (AID 1224840; active means well fitted cell-killing curve with a large enough effect in the repeat runs, not every such curve was filed as active; further: nearly all actives have a fitted effect of over 40% in size)
# Method in brief: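 Fluorescence read-out of CellTiter-Fluor viability reagent, added after cells had been exposed to compound in DMSO for 17.5 h at 37 C; 30 min development at 37 C/5% CO2. Cells: PGC/ERR line, 2,000/well.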
# [6] = qHTS assay to identify small molecule antagonists of the estrogen related receptor signaling pathway with the pleiotropic PPARgamma coactivator (PGC) from Tox21 10K library (AID 1224841; call rule not given here; further: actives are mostly falling curves and most rising ones were filed inactive; nearly all actives have a fitted effect of over 50% in size)
# Method in brief: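 Luminescence read-out (One-Glo luciferase reagent, 30 min at room temperature) from PGC/ERR cells exposed to DMSO-dissolved test compounds for 18 h at 37 C; cells, 2,000 per well, had been preincubated 6 h before compound transfer.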
# [7] = target: Thyrotropin receptor (Homo sapiens) (UniProt P16473); test: qHTS assay to identify small molecule agonists of the thyroid stimulating hormone receptor (TSHR) signaling pathway (AID 1224843; calls by dose curve; further: nearly all actives have a fitted effect of over 45% in size)
# Method in brief: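 HEK293/TSHR, 800 cells/well; cpd 30 min RT; add cAMP-d2 + anti-cAMP-cryptate, 1 h RT; fluorescence read on plate reader. 15-pt titration, n=3.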
# [8] = target: Nuclear receptor subfamily 1 group I member 3 (Homo sapiens) (UniProt Q14994); test: qHTS assay to identify small molecule antagonists of the constitutive androstane receptor (CAR) signaling pathway (AID 1224838);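 further: HepG2 cells stably expressing hCAR with CYP2B6 luciferase reporter stimulated by CITCO; nearly all actives have a fitted effect of over 40% in size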
# Method in brief: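 Read-out: ONE-Glo luciferase luminescence after 30 min at room temperature. HepG2-CYP2B6-hCAR double-stable cells, compounds in 15-point titration plus 50 nM CITCO final, 24 h at 37 C/5% CO2.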
# [9] = target: Nuclear receptor subfamily 1 group I member 3 (Homo sapiens) (UniProt Q14994); test: qHTS assay to identify small molecule agonists of the constitutive androstane receptor (CAR) signaling pathway (AID 1224839); further: nearly all actives have a fitted effect of over 15% in size
# Method in brief: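 Using human hepatoma HepG2 cells engineered with hCAR and a CYP2B6-2.2kb reporter, 15-concentration compound series were incubated 24 h alongside PK11195 at 0.75 uM final, with luminescence quantified afterwards.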
# Potency means the concentration at half of the fitted maximal effect.
# Chain of Luciferin 4-monooxygenase (Photinus pyralis) (P08659 whole entry, looked up): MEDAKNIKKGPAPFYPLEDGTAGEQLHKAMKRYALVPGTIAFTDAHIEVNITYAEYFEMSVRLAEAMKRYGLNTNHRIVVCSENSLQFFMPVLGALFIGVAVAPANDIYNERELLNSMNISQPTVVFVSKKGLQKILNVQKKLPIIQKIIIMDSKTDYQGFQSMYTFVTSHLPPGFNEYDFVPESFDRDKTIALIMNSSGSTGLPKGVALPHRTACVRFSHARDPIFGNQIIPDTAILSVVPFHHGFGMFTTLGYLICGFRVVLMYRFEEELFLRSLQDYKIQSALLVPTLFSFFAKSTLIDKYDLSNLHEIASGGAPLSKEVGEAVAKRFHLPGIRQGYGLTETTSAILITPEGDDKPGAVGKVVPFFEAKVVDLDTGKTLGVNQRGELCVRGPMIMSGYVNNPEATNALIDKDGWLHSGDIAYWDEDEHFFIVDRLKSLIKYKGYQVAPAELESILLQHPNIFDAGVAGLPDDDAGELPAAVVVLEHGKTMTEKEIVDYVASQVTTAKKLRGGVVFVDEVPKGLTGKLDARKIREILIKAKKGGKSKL
# Chain of Thyrotropin receptor (Homo sapiens) (P16473 whole entry, looked up): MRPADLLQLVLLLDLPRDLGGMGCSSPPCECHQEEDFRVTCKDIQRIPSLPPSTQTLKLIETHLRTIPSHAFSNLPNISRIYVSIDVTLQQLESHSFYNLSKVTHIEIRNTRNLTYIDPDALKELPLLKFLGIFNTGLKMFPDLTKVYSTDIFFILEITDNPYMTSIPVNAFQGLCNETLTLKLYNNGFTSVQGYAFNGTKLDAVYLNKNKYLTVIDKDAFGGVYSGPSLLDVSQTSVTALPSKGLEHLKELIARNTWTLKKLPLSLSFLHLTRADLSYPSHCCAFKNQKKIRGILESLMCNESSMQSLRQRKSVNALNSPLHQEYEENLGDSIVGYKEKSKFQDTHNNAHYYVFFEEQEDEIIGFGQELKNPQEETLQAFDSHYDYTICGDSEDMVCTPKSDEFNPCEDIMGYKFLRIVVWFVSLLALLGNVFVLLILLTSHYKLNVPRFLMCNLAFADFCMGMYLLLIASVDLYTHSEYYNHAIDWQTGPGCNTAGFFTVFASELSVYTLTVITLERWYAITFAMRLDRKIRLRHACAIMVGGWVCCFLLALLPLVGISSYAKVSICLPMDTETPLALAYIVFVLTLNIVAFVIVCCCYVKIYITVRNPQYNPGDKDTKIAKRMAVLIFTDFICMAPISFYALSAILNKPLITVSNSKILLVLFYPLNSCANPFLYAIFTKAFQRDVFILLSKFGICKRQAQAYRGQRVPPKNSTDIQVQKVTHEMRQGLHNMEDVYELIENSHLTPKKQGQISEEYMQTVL
# Chain of Nuclear receptor subfamily 1 group I member 3 (Homo sapiens) (Q14994 whole entry, looked up): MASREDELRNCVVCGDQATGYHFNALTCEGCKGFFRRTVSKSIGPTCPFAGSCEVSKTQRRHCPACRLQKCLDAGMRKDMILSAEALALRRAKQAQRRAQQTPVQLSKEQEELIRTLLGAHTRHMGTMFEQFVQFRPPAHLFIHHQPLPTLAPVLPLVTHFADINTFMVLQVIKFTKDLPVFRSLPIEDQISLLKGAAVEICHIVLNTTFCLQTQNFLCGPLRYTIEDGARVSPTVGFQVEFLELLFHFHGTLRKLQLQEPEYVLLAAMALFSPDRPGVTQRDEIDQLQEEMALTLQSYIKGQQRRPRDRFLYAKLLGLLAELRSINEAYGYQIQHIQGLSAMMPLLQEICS
SMILES,Potency [1],Potency [2],Potency [3],Potency [4],Potency [5],Potency [6],Potency [7],Potency [8],Potency [9]
FC(F)(F)C(Cl)Br (stereo unspecified),inactive,inactive,inactive,inactive,inactive,inactive,inactive,,
C1CN(SSN2CCOCC2)CCO1,,inactive,inactive,,,53.9 µM (active),inactive,,
O=C(O)CCCCCCCCCCCC(=O)O,inactive,inactive,inactive,inactive,inactive,60.1 µM (active) and inactive,inactive,,
C=C[C@H]1CN2CC[C@H]1C[C@H]2[C@H](O)c1ccnc2ccc(OC)cc12,inactive,,inactive,inactive,inactive,,,inactive,
CC(=O)OC(C)C,inactive,inactive,inactive,inactive,inactive,,inactive,,
O=C(CCCN1CCC(O)(c2ccc(Cl)cc2)CC1)c1ccc(F)cc1,61.1 µM (active) and inactive,,61.1 µM (active),54.5 µM (active),54.5 µM (active) and inactive,,inactive,,
Cc1ccc(/C(=C\CN2CCCC2)c2ccccn2)cc1,inactive,,inactive,inactive,inactive,,inactive,,
COc1ccc(-c2coc3cc(O)cc(O)c3c2=O)cc1,,6.38 µM (active) and 5.03 µM (active),inactive,inactive,inactive,,inactive,inactive,15.5 µM (active) and 27.3 µM (active)
CCCCCCOCCOCCO,inactive,,inactive,inactive,inactive,,inactive,,
OCCNCCO,inactive,inactive,inactive,inactive,inactive,inactive,inactive,,
C=C[C@@]1(C)CC(=O)[C@]2(O)[C@@]3(C)[C@@H](O)CCC(C)(C)[C@@H]3[C@H](O)[C@H](OC(C)=O)[C@@]2(C)O1,,inactive,inactive,inactive,inactive,,17.2 nM (active) and 18.8 nM (active),27.3 µM (active) and inactive,inactive
Nc1ccc2c(c1)C(=O)c1ccccc1C2=O,,2.78 µM (active) and 2.52 µM (active),inactive,inactive,inactive,,,inactive,1.34 µM (active) and 969 nM (active)
